Test results as given in PubChem BioAssay (EPA / NIEHS).
Records with an inconclusive call do not appear. Calls of active or inactive are those of the source. How the source made its calls: active means hit-call score of the fitted dose curve at least 0.9, where 1 is the maximum; inconclusive means response in the unintended direction; inactive means score below 0.9.

target: Androgen receptor (Homo sapiens) (UniProt P10275); experiment: ATG_AR_TRANS: Attagene TRANS-FACTORIAL HepG2 Assay for human Androgen Receptor (AR) (AID 2282973); settings: HepG2 Attagene TRANS-FACTORIAL AR reporter transcription
Method: ATG_TRANS is a cell-based, multiplexed-readout assay that uses HepG2, a human liver cell line, with measurements taken at 24 hours after chemical dosing in a 24-well plate.ATG_AR_TRANS is one of 30 assay component(s) measured or calculated from the ATG_TRANS assay. It is designed to make measurements of mRNA induction, a form of inducible reporter, as detected with fluorescence intensity signals by Reverse transcription polymerase chain reaction (RT-PCR) and Capillary electrophoresis technology.Data from the assay component ATG_AR_TRANS was analyzed into 1 assay endpoint. This assay endpoint, ATG_AR_TRANS, was analyzed in the positive analysis fitting direction relative to DMSO as the negative control and baseline of activity. Using a type of inducible reporter, measures of mRNA for gain-of-signal activity can be used to understand the reporter gene at the transcription factor-level as they relate to the gene AR. Furthermore, this assay endpoint can be referred to as a primary readout, because this assay has produced multiple assay endpoints where this one serves a reporter gene function. To generalize the intended target to other relatable targets, this assay endpoint is annotated to the nuclear receptor intended target family, where the subfamily is steroidal.
Human liver HepG2 cells are transiently transfected with multiple reporter transcription units (MRTUs) in 6-well plates using FuGene 6 reagent (Roche; 3 ml FuGene/1 mg DNA). The MRTU constructs are regulated by a cis-regulating element (promoter). […] A major difference between the CIS and TRANS system is that in CIS activities of endogenous TFs are measured, whereas the TRANS assay evaluates changes in activities of exogenous, chimeric NR-Gal4 proteins. […] At the end of 24 hour incubation, total RNA was isolated using TriZol reagent (Invitrogen). The isolated RNA is then reverse-transcribed using oligo(dT) primer and Mo-MLV reverse transcriptase (Invitrogen) with DNAse I (Ambion) treatment for 30 min. The one-tenth of the produced cDNA was amplified by PCR using Taq DNA polymerase (Invitrogen) and two reporter sequence-specific primers. The PCR products were fluorescently labeled by primer extension with 6-arboxyfluorescein (6-FAM) 5'-labeled reporter sequence-specific primer (2 min at 95 C, 20 s at 68 C and 10 min at 72 C) and these products were digested with 5U of HpaI (New England Biolabs) for 2h at 37 C. The fragments were purified using Qiaquick PCR columns (Qiagen), analyzed on an ABI 3130xL genetic analyzer (Applied Biosystems) with peak positions identified by using a set of X-rhodamine (ROX)-labeled MapMarker1000 molecular weight standards (BioVentures). The raw capillary electrophoresis data was processed using Attagraph software (Attagene).

Chain of Androgen receptor (Homo sapiens) (P10275 whole entry, looked up): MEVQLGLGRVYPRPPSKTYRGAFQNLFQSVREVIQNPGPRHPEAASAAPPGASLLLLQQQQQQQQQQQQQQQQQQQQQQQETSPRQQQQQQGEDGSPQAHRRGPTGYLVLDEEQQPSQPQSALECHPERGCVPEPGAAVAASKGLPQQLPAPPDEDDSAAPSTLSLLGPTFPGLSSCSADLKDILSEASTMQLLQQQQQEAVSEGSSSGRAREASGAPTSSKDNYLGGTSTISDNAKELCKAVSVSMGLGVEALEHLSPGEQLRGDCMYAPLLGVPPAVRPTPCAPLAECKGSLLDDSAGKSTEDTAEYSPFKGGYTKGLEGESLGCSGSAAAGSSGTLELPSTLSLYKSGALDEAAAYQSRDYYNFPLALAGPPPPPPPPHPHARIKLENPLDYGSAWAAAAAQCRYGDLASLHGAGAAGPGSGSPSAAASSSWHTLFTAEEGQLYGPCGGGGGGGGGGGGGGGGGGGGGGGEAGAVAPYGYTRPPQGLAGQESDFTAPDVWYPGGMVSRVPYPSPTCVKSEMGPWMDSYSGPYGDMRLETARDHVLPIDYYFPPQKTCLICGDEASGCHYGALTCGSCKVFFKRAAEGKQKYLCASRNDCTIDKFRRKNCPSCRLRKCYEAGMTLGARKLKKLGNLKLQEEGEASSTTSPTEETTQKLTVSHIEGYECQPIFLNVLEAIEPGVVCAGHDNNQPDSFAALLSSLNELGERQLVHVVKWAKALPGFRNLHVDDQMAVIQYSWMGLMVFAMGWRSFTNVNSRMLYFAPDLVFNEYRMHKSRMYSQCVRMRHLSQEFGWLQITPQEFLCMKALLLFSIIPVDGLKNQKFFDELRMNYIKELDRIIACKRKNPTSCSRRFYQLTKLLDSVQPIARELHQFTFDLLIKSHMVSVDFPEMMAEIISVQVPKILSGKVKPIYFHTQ

Compound	outcome
CC(C)=CC1C(C(=O)OCN2C(=O)C3=C(CCCC3)C2=O)C1(C)C (stereo not given)	inactive
COP(=O)(OC)SCn1c(=O)oc2cc(Cl)cnc21	inactive
O=c1ccc(=O)[nH][nH]1	inactive
CCC(=O)Nc1ccc(Cl)c(Cl)c1	inactive
Cc1nn(-c2cc(NS(C)(=O)=O)c(Cl)cc2Cl)c(=O)n1C(F)F	inactive
COc1ccc(C(=CC(=O)N2CCOCC2)c2ccc(Cl)cc2)cc1OC	inactive
CCc1cccc(CC)c1N(COC)C(=O)CCl	inactive
CCCCOC(=O)c1ccccc1C(=O)O	inactive
N#CSCSC#N	inactive
CCOP(=O)(NC(C)C)Oc1ccc(SC)c(C)c1 (stereo not given)	inactive
